Measured values reported in PubChem BioAssay (Tox21).
Results filed as inconclusive are left out. Active and inactive are the calls of the source. Unless noted, calls follow the shape of the dose curve; as a rule, active = well fitted curve in the direction sought with a large enough effect in the repeat runs; inconclusive = weak or mixed curves; inactive = no such curve, though single readings can be large; an effect the other way counts as inactive or inconclusive.

Experiments:
[1] = qHTS assay to identify small molecule antagonists of the retinoid acid receptor (RAR) signaling pathway - cell viability counter screen (AID 1159551); also: nearly all actives have a fitted effect of over 35% in size
Summary of the method: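 Following overnight attachment, C3RL4 reporter cells received DMSO-dissolved compounds and then retinol (1 uM final). Six hours later at 37 C, ATP content was measured by CellTiter-Glo luminescence.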

[2] = qHTS assay to identify small molecule antagonists of the retinoic acid receptor (RAR) signaling pathway (AID 1159552; also: nearly all actives have a fitted effect of over 50% in size)
Summary of the method: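 Using a RARE-driven luciferase construct in C3RL4 cells, retinol at 1 uM final provided the agonist stimulus while compounds were co-applied. After 6 hours at 37 C, luminescence was recorded to flag inhibitors of retinol signaling.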

[3] = qHTS assay to identify small molecule agonists of the retinoic acid receptor (RAR) signaling pathway (AID 1159553); conditions: C3RL4 RARE luciferase reporter, agonist, 6 h; activation: at 73.3 µM (top of the series)
Summary of the method: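 Cell line C3RL4, RARE luciferase reporter. Treatment: compounds in DMSO, 6 hr, 37 C, 5% CO2, after overnight plating. Detection: luminescence, 30 min RT after reagent.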

[4] = target: Luciferin 4-monooxygenase (Photinus pyralis) (UniProt P08659); assay: qHTS assay to identify small molecule inhibitors of firefly luciferase (AID 1224835); also: nearly all actives have a fitted effect of over 25% in size
Summary of the method: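 Biochemical qHTS: compounds run as interplate titrations against purified firefly enzyme, with D-luciferin and ATP each at its KM concentration. Light output recorded by CCD imaging.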

[5] = qHTS assay to identify small molecule agonists of the constitutive androstane receptor (CAR) signaling pathway - cell viability counter screen (AID 1224836); also: nearly all actives have a fitted effect of over 45% in size
Summary of the method: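 Multiplexed viability check: HepG2-CYP2B6-hCAR cells, 15-point compound dosing, 0.75 uM PK11195 final, 23 h at 37 C, CellTiter-Fluor fluorescence.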

[6] = qHTS assay to identify small molecule antagonists of the constitutive androstane receptor (CAR) signaling pathway - cell viability counter screen (AID 1224837); also: nearly all actives have a fitted effect of over 45% in size
Summary of the method: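 Fluorescence from CellTiter-Fluor served as the viability signal. Human hepatoma HepG2 cells stably bearing hCAR and CYP2B6-2.2kb received compound plus CITCO (50 nM final) for 23 hr.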

[7] = qHTS assay to identify small molecule antagonists of the estrogen related receptor signaling pathway with the pleiotropic PPARgamma coactivator (PGC) from Tox21 10K library - cell viability counter screen (AID 1224840; active = well fitted cell-killing curve with a large enough effect in the repeat runs, not every such curve was filed as active; also: nearly all actives have a fitted effect of over 40% in size)
Summary of the method: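 Compounds in DMSO, alongside positive and negative controls, were pinned onto PGC/ERR cells (2,000 per well). Exposure lasted 17.5 hours at 37 C, followed by a 30-minute CellTiter-Fluor incubation and fluorescence reading.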

[8] = target: Thyrotropin receptor (Homo sapiens) (UniProt P16473); assay: qHTS assay to identify small molecule agonists of the thyroid stimulating hormone receptor (TSHR) signaling pathway (AID 1224843; calls by dose curve; also: nearly all actives have a fitted effect of over 45% in size)
Summary of the method: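 Steps: seed 800 TSHR-HEK293 cells per well; add test compound and hold 30 min at ambient temperature; dispense cAMP-d2 then anti-cAMP cryptate; incubate 1 h at ambient; measure fluorescence intensity.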

[9] = qHTS assay to identify small molecule agonists of the hypoxia (HIF-1) signaling pathway - cell viability counter screen (AID 1224844; calls by dose curve; also: nearly all actives have a fitted effect of over 50% in size)
Summary of the method: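 Luminescent ATP content (CellTiter-Glo, 30 min, room temperature) served as the viability measure in HRE-bla ME-180 cells exposed to compounds for 17 hrs in low-serum medium (0.5% dialyzed FBS).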

[10] = qHTS assay to identify small molecule agonists of H2AX (AID 1224845; active = well fitted activation curve with a large enough effect in the signal ratio in the repeat runs, not every such curve was filed as active; the % refers to the signal ratio)
Summary of the method: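 Wild-type CHO-K1 cells, plated overnight, exposed 3hr at 37C to 15 concentrations (0.76% DMSO final). Lysed, then HTRF anti-pH2AX (S139) cryptate and anti-H2AX-d2 antibodies, 24 hr room temperature; 665/620 nm emission read.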

[11] = qHTS assay to identify small molecule agonists of the hypoxia (HIF-1) signaling pathway (AID 1224846; active = well fitted activation curve with a large enough effect in the signal ratio in the repeat runs, not every such curve was filed as active; the % refers to the signal ratio)
Summary of the method: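 Measured by blue/green FRET after loading CCF4-AM: beta-lactamase expressed from a hypoxia response element in ME-180 cells. Test agents were delivered in DMSO and left 17 hrs; cells had been plated 5 hrs earlier in low-serum (0.5% dialyzed FBS) medium.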

[12] = qHTS assay to identify small molecule agonists of H2AX - cell viability counter screen (AID 1224847; calls by dose curve; also: top concentration of the series differs between compounds; nearly all actives have a fitted effect of over 30% in size)
Summary of the method: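 After overnight plating of 1000 CHO-K1 cells per well, a 15-concentration compound series was applied for 3 hr at 37C. Luminescence from CellTiter-Glo, read following 30 min at room temperature, reflected cell viability.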

[13] = qHTS assay to identify small molecule antagonists of the estrogen related receptor (ERR) signaling pathway from Tox21 library - cell viability counter screen (AID 1224834); also: nearly all actives have a fitted effect of over 30% in size
Summary of the method: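 Viability readout (CellTiter-Fluor fluorescence, 30 min at 37 C) multiplexed with the ERR assay; cells treated 17.5 h at 37 C with compounds delivered in DMSO.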

[14] = qHTS assay to identify small molecule antagonists of the estrogen related receptor signaling pathway with the pleiotropic PPARgamma coactivator (PGC) from Tox21 10K library (AID 1224841; call rule not given here; also: actives are mostly falling curves and most rising ones were filed inactive; nearly all actives have a fitted effect of over 50% in size)
Summary of the method: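 Compound exposure ran 18 hours at 37 C in PGC/ERR cells (2,000/well) that had first rested 6 hours in a 37 C/5% CO2 incubator. Luciferase activity was then detected with One-Glo after a 30-minute room-temperature step.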

[15] = qHTS assay to identify small molecule agonists of the estrogen related receptor signaling pathway with the pleiotropic PPARgamma coactivator (PGC) from Tox21 10K library (AID 1224842); also: nearly all actives have a fitted effect of over 15% in size
Summary of the method: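 PGC/ERR reporter cell line, 2,000 cells per well, incubated 6 h at 37 C before 23 nL compound in DMSO was added. After 18 h at 37 C, One-Glo luminescence read following 30 min at room temperature.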

[16] = qHTS assay to identify small molecule antagonists of the estrogen related receptor (ERR) signaling pathway from Tox21 library (AID 1224848); also: nearly all actives have a fitted effect of over 50% in size
Summary of the method: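 Luminescent reporter read-out (ONE-Glo) from NTP's ERR cell line after 18 h treatment at 37 C with DMSO-dissolved Tox21 compounds; cells pre-plated 6 h beforehand at 2,000 per well.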

[17] = qHTS assay to identify small molecule agonists of the estrogen related receptor (ERR) signaling pathway from Tox21 library (AID 1224849; calls by dose curve; also: nearly all actives have a fitted effect of over 15% in size)
Summary of the method: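 We plated ERR reporter cells, waited 6 h, added compounds in DMSO by pin tool and incubated them 18 h at 37 C. ONE-Glo was then added and luminescence read after 30 min.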

[18] = target: Nuclear receptor subfamily 1 group I member 3 (Homo sapiens) (UniProt Q14994); assay: qHTS assay to identify small molecule antagonists of the constitutive androstane receptor (CAR) signaling pathway (AID 1224838);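 also: HepG2 cells stably expressing hCAR with CYP2B6 luciferase reporter stimulated by CITCO; nearly all actives have a fitted effect of over 40% in size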
Summary of the method: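 Quantitative HTS in double-stable HepG2-CYP2B6-hCAR cells. After 4 h plating, cells get compound (15 concentrations) and CITCO at 50 nM final, incubate 24 h at 37 C, then ONE-Glo luminescence is read.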

[19] = target: Nuclear receptor subfamily 1 group I member 3 (Homo sapiens) (UniProt Q14994); assay: qHTS assay to identify small molecule agonists of the constitutive androstane receptor (CAR) signaling pathway (AID 1224839);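 also: HepG2 cells stably carrying human CAR and a CYP2B6 luciferase reporter; nearly all actives have a fitted effect of over 15% in size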
Summary of the method: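 Using human hepatoma HepG2 cells engineered with hCAR and a CYP2B6-2.2kb reporter, 15-concentration compound series were incubated 24 h alongside PK11195 at 0.75 uM final, with luminescence quantified afterwards.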

Measured: Potency

Luciferin 4-monooxygenase (Photinus pyralis), sequence (P08659 whole entry, looked up): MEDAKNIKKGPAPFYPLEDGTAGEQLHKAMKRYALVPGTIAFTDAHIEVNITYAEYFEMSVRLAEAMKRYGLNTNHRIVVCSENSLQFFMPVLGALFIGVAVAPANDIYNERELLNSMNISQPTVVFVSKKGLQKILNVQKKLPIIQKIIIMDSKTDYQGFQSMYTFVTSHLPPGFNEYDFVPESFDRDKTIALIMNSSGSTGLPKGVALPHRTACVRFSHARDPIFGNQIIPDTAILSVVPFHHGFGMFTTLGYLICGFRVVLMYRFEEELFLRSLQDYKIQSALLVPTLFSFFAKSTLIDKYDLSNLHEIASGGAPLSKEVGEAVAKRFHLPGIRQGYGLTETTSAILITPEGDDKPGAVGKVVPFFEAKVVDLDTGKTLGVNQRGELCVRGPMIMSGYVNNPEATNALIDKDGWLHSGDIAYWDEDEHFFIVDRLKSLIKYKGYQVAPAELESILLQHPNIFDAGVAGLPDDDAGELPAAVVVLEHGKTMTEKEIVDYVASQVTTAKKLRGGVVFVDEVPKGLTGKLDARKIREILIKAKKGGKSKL
Nuclear receptor subfamily 1 group I member 3 (Homo sapiens), sequence (Q14994 whole entry, looked up): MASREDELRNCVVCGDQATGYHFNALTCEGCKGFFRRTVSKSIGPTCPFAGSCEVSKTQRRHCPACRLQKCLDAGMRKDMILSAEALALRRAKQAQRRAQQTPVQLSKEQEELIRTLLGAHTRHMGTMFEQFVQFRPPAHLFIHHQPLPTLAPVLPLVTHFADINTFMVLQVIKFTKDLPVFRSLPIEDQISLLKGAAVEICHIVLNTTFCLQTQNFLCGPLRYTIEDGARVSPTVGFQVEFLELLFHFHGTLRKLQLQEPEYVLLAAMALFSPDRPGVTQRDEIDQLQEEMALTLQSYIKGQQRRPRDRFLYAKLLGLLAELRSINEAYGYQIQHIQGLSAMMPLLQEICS
Thyrotropin receptor (Homo sapiens), sequence (P16473 whole entry, looked up): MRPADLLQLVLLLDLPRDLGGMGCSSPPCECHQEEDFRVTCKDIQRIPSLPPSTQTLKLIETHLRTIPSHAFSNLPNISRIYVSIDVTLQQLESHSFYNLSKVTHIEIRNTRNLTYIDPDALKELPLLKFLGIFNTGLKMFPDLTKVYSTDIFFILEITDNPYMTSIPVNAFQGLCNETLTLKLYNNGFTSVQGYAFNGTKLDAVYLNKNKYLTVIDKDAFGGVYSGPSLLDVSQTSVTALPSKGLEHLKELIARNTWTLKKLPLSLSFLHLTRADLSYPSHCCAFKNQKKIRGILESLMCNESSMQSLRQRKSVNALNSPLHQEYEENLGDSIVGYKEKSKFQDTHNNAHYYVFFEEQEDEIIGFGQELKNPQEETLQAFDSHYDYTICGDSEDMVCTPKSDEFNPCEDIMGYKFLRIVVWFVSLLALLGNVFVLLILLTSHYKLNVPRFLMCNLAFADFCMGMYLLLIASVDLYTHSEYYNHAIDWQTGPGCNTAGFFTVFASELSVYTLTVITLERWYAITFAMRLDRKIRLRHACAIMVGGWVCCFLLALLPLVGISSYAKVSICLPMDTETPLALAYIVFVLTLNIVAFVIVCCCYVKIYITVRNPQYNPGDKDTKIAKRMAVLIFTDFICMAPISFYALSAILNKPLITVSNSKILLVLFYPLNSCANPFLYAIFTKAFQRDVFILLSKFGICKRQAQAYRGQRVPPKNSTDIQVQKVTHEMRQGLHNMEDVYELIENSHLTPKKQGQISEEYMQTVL

CNC(=O)NC
not listed: [13] | [14] | [15] | [16] | [17] | [18] | [19]
inactive: all other assays above

CC(C)CCCCCCOC(=O)C1CCCCC1C(=O)OCCCCCCC(C)C (centres undefined)
inactive: [1] | [2] | [3] | [13] | [4] | [5] | [6] | [11] | [12]

CC1(N)CCC(C(C)(C)N)CC1 (centres undefined)
not listed: [14] | [15] | [16] | [17] | [18] | [19]
inactive: all other assays above

CCCCCC1CCCC(=O)O1 (centres undefined)
not listed: [8] | [12] | [18] | [19]
inactive: all other assays above

CCN(Cc1cccc(S(=O)(=O)O)c1)c1ccccc1
not listed: [4] | [13] | [14] | [15] | [16] | [17] | [19]
inactive: all other assays above

C1=C\CC/C=C\CC/1
inactive: [1] | [2] | [13] | [5] | [6] | [18] | [7] | [10] | [11] | [12]

CN(C1CCCCC1)S(=O)(=O)c1ccccc1N
not listed: [7] | [13] | [14] | [19]
inactive: all other assays above

Cc1ccc(C(=O)C(=O)O)cc1C
not listed: [8] | [10] | [14] | [15] | [16] | [17] | [18] | [19]
inactive: all other assays above

Nc1ccc(S(=O)(=O)Nc2ccccn2)cc1
not listed: [11] | [12] | [14] | [15] | [16] | [17] | [18]
inactive: all other assays above
